Data: PubChem BioAssay (NCI)
The panel holds about 79,000 compounds, 15% with a hit somewhere; the sample as a whole holds those more often. Values without a mark were called inactive. Calls of active or inactive are those of the source. Rule as the data show it: active = growth inhibition above about 70%; inactive = the rest.

Key:
[1] = NCI Yeast Anticancer Drug Screen. Data for the rad50 strain (AID 155);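 also: 0% = growth of vehicle-only cultures of the same strain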; settings: S. cerevisiae rad50 strain growth inhibition, active compounds read high
Method in brief: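 A DNA repair-deficient yeast mutant serves as the test organism; compound-induced growth inhibition is calculated against vehicle-treated cells.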

[2] = NCI Yeast Anticancer Drug Screen. Data for the mec2-1 strain (AID 157); settings: S. cerevisiae mec2-1 strain, active compounds read high
Method in brief: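 Vehicle-treated cultures served as reference for growth inhibition of compound-exposed mec2-1 yeast.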

[3] = NCI Yeast Anticancer Drug Screen. Data for the sgs1 mgt1 strain (AID 161);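 also: 0% = growth of cultures given vehicle only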; settings: S. cerevisiae sgs1 mgt1 strain, active compounds read high
Method in brief: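 Mutant yeast exposed to compound; growth scored against vehicle-only wells.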

[4] = NCI Yeast Anticancer Drug Screen. Data for the cln2 rad14 strain (AID 165);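 also: 0% = growth equal to vehicle treated cultures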; settings: S. cerevisiae cln2 rad14 strain, active compounds read high
Method in brief: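 Each compound was tested on cln2 rad14 yeast. Inhibition of growth was calculated against vehicle-exposed controls.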

[5] = NCI Yeast Anticancer Drug Screen. Data for the bub3 strain (AID 167); settings: S. cerevisiae bub3 mutant strain, active compounds read high
Method in brief: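 Inhibition values come from growth of compound-treated mutant yeast normalised to vehicle-treated controls.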

[6] = NCI Yeast Anticancer Drug Screen. Data for the mlh1 rad18 strain (AID 175); settings: S. cerevisiae mlh1 rad18 strain growth inhibition, active compounds read high
Method in brief: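 Vehicle-treated cultures served as the reference for growth inhibition in a yeast strain carrying DNA damage repair alterations exposed to each compound.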

[7] = at 5.0 µM (retest, dose inferred, filed as 0.5)
[8] = at 50.0 µM (retest, dose inferred, filed as 5.0)

**Q.** Which results are given for `CCC[CH2][Sn]([CH2]CCC)([O]C(=O)c1cc(F)cc(F)c1)[O][Sn]([CH2]CCC)([CH2]CCC)[O]C(=O)c1cc(F)cc(F)c1`?
**A.** growth inhibition [1, 7]: 48%; growth inhibition [1, 8]: 88% (active); growth inhibition ([1]; at 50.0 µM): 83% (active); growth inhibition [2, 7]: 57%; growth inhibition [2, 8]: 97% (active); growth inhibition ([2]; at 50.0 µM): 88.7% (active); growth inhibition [3, 7]: 40%; growth inhibition [3, 8]: 95% (active); growth inhibition ([3]; at 50.0 µM): 89.7% (active); growth inhibition [4, 7]: 30%; growth inhibition [4, 8]: 88% (active); growth inhibition ([4]; at 50.0 µM): 85.8% (active); growth inhibition [5, 7]: 49%; growth inhibition [5, 8]: 99% (active); growth inhibition ([5]; at 50.0 µM): 89% (active); growth inhibition [6, 7]: 44%; growth inhibition [6, 8]: 96% (active); growth inhibition ([6]; at 50.0 µM): 87.7% (active)

**Q.** With `CC/C=C\C/C=C\C/C=C\CCCCCCCC(=O)OCC(O)CO` (stereo not given) as the compound, how does the growth inhibition [1, 7] read?
**A.** 0%

**Q.** And the growth inhibition [1, 8]?
**A.** 4%

**Q.** And the growth inhibition ([1]; at 50.0 µM)?
**A.** 22.9%

**Q.** What about the growth inhibition [2, 7] of the same compound?
**A.** 0%

**Q.** What about the growth inhibition [2, 8] of the same compound?
**A.** 37%

**Q.** What about the growth inhibition ([2]; at 50.0 µM) of the same compound?
**A.** 88.1% (active)

**Q.** And the growth inhibition [3, 7]?
**A.** 0%

**Q.** What about the growth inhibition [3, 8] of the same compound?
**A.** 48%

**Q.** What about the growth inhibition ([3]; at 50.0 µM) of the same compound?
**A.** 86.8% (active)

**Q.** What about the growth inhibition [4, 7] of the same compound?
**A.** 1%

**Q.** And the growth inhibition [4, 8]?
**A.** 10%

**Q.** And the growth inhibition ([4]; at 50.0 µM)?
**A.** 42.9%

**Q.** What about the growth inhibition [5, 7] of the same compound?
**A.** -2%

**Q.** What about the growth inhibition [5, 8] of the same compound?
**A.** 83% (active)

**Q.** And the growth inhibition ([5]; at 50.0 µM)?
**A.** 53.4%

**Q.** And the growth inhibition [6, 7]?
**A.** 2%

**Q.** And the growth inhibition [6, 8]?
**A.** 24%

**Q.** And the growth inhibition ([6]; at 50.0 µM)?
**A.** 52.5%

**Q.** For `CCCC(=O)Nc1cc([N+](=O)[O-])ccc1O`, which growth inhibition [1, 7] is on record?
**A.** -129%

**Q.** What about the growth inhibition [1, 8] of the same compound?
**A.** 97% (active)

**Q.** What about the growth inhibition ([1]; at 50.0 µM) of the same compound?
**A.** 99.3% (active)

**Q.** What about the growth inhibition [2, 7] of the same compound?
**A.** -38%

**Q.** What about the growth inhibition [2, 8] of the same compound?
**A.** 98% (active)

**Q.** What about the growth inhibition ([2]; at 50.0 µM) of the same compound?
**A.** 90% (active)

**Q.** What about the growth inhibition [3, 7] of the same compound?
**A.** -51%

**Q.** What about the growth inhibition [3, 8] of the same compound?
**A.** 88% (active)

**Q.** And the growth inhibition ([3]; at 50.0 µM)?
**A.** 63.2%

**Q.** What about the growth inhibition [4, 7] of the same compound?
**A.** -57%

**Q.** What about the growth inhibition [4, 8] of the same compound?
**A.** 84% (active)

**Q.** What about the growth inhibition ([4]; at 50.0 µM) of the same compound?
**A.** 96.7% (active)

**Q.** And the growth inhibition [5, 7]?
**A.** -57%

**Q.** What about the growth inhibition [5, 8] of the same compound?
**A.** 97% (active)

**Q.** What about the growth inhibition ([5]; at 50.0 µM) of the same compound?
**A.** 95.2% (active)

**Q.** What about the growth inhibition [6, 7] of the same compound?
**A.** -127%

**Q.** What about the growth inhibition [6, 8] of the same compound?
**A.** 93% (active)

**Q.** And the growth inhibition ([6]; at 50.0 µM)?
**A.** 98% (active)

**Q.** For `O=S(=O)(Nc1ccccc1)c1ccccc1C(O)(c1ccccc1)c1ccccc1`, which growth inhibition [1, 7] is on record?
**A.** 6%

**Q.** What about the growth inhibition [1, 8] of the same compound?
**A.** 71% (active)

**Q.** And the growth inhibition ([1]; at 50.0 µM)?
**A.** 93.6% (active)

**Q.** What about the growth inhibition [2, 7] of the same compound?
**A.** -15%

**Q.** What about the growth inhibition [2, 8] of the same compound?
**A.** 94% (active)

**Q.** And the growth inhibition ([2]; at 50.0 µM)?
**A.** 73.1% (active)

**Q.** And the growth inhibition [3, 7]?
**A.** -179%

**Q.** What about the growth inhibition [3, 8] of the same compound?
**A.** 48%

**Q.** And the growth inhibition ([3]; at 50.0 µM)?
**A.** 92.1% (active)

**Q.** What about the growth inhibition [4, 7] of the same compound?
**A.** -2%

**Q.** What about the growth inhibition [4, 8] of the same compound?
**A.** 82% (active)

**Q.** And the growth inhibition ([4]; at 50.0 µM)?
**A.** 85.2% (active)

**Q.** What about the growth inhibition [5, 7] of the same compound?
**A.** 15%

**Q.** And the growth inhibition [5, 8]?
**A.** 96% (active)

**Q.** And the growth inhibition ([5]; at 50.0 µM)?
**A.** 81.2% (active)

**Q.** And the growth inhibition [6, 7]?
**A.** -21%

**Q.** And the growth inhibition [6, 8]?
**A.** 92% (active)

**Q.** What about the growth inhibition ([6]; at 50.0 µM) of the same compound?
**A.** 95.5% (active)

**Q.** With `O=C(Cc1nc2ccccc2s1)Nc1ccc2ccccc2c1` as the compound, how does the growth inhibition [1, 7] read?
**A.** -8%

**Q.** What about the growth inhibition [1, 8] of the same compound?
**A.** 99% (active)

**Q.** What about the growth inhibition ([1]; at 50.0 µM) of the same compound?
**A.** 98% (active)

**Q.** And the growth inhibition [2, 7]?
**A.** 18%

**Q.** What about the growth inhibition [2, 8] of the same compound?
**A.** 99% (active)

**Q.** And the growth inhibition ([2]; at 50.0 µM)?
**A.** 98.5% (active)

**Q.** And the growth inhibition [3, 7]?
**A.** 31%

**Q.** And the growth inhibition [3, 8]?
**A.** 99% (active)

**Q.** And the growth inhibition ([3]; at 50.0 µM)?
**A.** 97.8% (active)

**Q.** What about the growth inhibition [4, 7] of the same compound?
**A.** -1%

**Q.** And the growth inhibition [4, 8]?
**A.** 99% (active)

**Q.** What about the growth inhibition ([4]; at 50.0 µM) of the same compound?
**A.** 95.3% (active)

**Q.** What about the growth inhibition [5, 7] of the same compound?
**A.** 12%

**Q.** And the growth inhibition [5, 8]?
**A.** 99% (active)

**Q.** And the growth inhibition ([5]; at 50.0 µM)?
**A.** 97.8% (active)

**Q.** And the growth inhibition [6, 7]?
**A.** 13%

**Q.** What about the growth inhibition [6, 8] of the same compound?
**A.** 99% (active)

**Q.** What about the growth inhibition ([6]; at 50.0 µM) of the same compound?
**A.** 97.8% (active)
